Experiment [1] in a line: Quantitative High-Throughput drug screen in 47 multiple myeloma cell lines against the NCATS MIPE library collection: FR4_PLB cell viability assay (AID 1918924; note: nearly all actives have a fitted effect of over 35% in size; note: potency is the fitted concentration of half-maximal effect). A digest of the protocol:
(§1)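 Luminescent ATP measurement with CellTiter-Glo gives viability, scaled between DMSO-only wells (100%) and media-only wells (0%). Cells, 500 per well, faced library compounds for 48 hours at 37C.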

Experiment [2] can be described thus: Quantitative High-Throughput drug screen in 47 multiple myeloma cell lines against the NCATS MIPE library collection: EJM_DSMZ cell viability assay (AID 1918926; note: nearly all actives have a fitted effect of over 30% in size; note: potency is the fitted concentration of half-maximal effect). The method, boiled down:
(§2)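 Relative luminescence from CellTiter-Glo served as the viability signal, referenced to DMSO-treated (100%) and cell-free medium (0%) controls. Treatment lasted 48 hours at 37C with 500 cells per well.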

Experiment [3] can be described thus: Quantitative High-Throughput drug screen in 47 multiple myeloma cell lines against the NCATS MIPE library collection: AMO1_DSMZ cell viability assay (AID 1918927; note: nearly all actives have a fitted effect of over 30% in size; note: potency is the fitted concentration of half-maximal effect). A digest of the protocol: as §2
The nature of experiment [4]: Quantitative High-Throughput drug screen in 47 multiple myeloma cell lines against the NCATS MIPE library collection: ARP1_JJKsccF8 cell viability assay (AID 1918928; note: nearly all actives have a fitted effect of over 40% in size; note: potency is the fitted concentration of half-maximal effect). A digest of the protocol:
(§3)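 Myeloma cells at 500 per well in 1536-well format treated with MIPE 4.0 library by pin transfer for 48 h at 37C, 5% CO2. Viability from ATP luminescence (CellTiter-Glo), normalized to DMSO (100%) and media-only (0%) wells.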

Experiment [5] is described as follows: Quantitative High-Throughput drug screen in 47 multiple myeloma cell lines against the NCATS MIPE library collection: Karpas620_DSMZ cell viability assay (AID 1918959). Note: nearly all actives have a fitted effect of over 30% in size. Note: potency is the fitted concentration of half-maximal effect. A digest of the protocol: as §1
A short description of experiment [6]: Quantitative High-Throughput drug screen in 47 multiple myeloma cell lines against the NCATS MIPE library collection: KMM1_JCRB cell viability assay (AID 1918960). Note: nearly all actives have a fitted effect of over 30% in size. Note: potency is the fitted concentration of half-maximal effect. The method, boiled down: as §3
A short description of experiment [7]: Quantitative High-Throughput drug screen in 47 multiple myeloma cell lines against the NCATS MIPE library collection: JIM3_ECACC cell viability assay (AID 1918963; note: nearly all actives have a fitted effect of over 35% in size; note: potency is the fitted concentration of half-maximal effect). The method, boiled down: as §1
Experiment [8] can be described thus: Quantitative High-Throughput drug screen in 47 multiple myeloma cell lines against the NCATS MIPE library collection: KMS12BM_JCRB cell viability assay (AID 1918971). Note: nearly all actives have a fitted effect of over 35% in size. Note: potency is the fitted concentration of half-maximal effect. The method, boiled down:
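Inhibition of cell viability is measured here. Each line was plated at 500 cells per well, treated with MIPE 4.0 drugs, kept 48 hours at 37C, then assayed for ATP content by CellTiter-Glo luminescence.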

Experiment [9] can be described thus: Quantitative High-Throughput drug screen in 47 multiple myeloma cell lines against the NCATS MIPE library collection: Delta47_JCRB cell viability assay (AID 1918925; note: nearly all actives have a fitted effect of over 45% in size; note: potency is the fitted concentration of half-maximal effect). A digest of the protocol:
as §2

Experiment [10] in a line: Quantitative High-Throughput drug screen in 47 multiple myeloma cell lines against the NCATS MIPE library collection: INA6_PLB cell viability assay (AID 1918965; note: nearly all actives have a fitted effect of over 55% in size; note: potency is the fitted concentration of half-maximal effect). A digest of the protocol:
(§4)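 Steps: seed 500 cells per well; pin-transfer MIPE 4.0 library; incubate 48 h at 37C, 5% CO2, humidified; add CellTiter-Glo, 5 min room temperature; read luminescence.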

Experiment [11] can be described thus: Quantitative High-Throughput drug screen in 47 multiple myeloma cell lines against the NCATS MIPE library collection: Karpas25_ECACC cell viability assay (AID 1918968; note: nearly all actives have a fitted effect of over 35% in size; note: potency is the fitted concentration of half-maximal effect). The method, boiled down: as §2
Experiment [12] can be described thus: Quantitative High-Throughput drug screen in 47 multiple myeloma cell lines against the NCATS MIPE library collection: ARD_JJKsccE7 cell viability assay (AID 1918929; note: potency is the fitted concentration of half-maximal effect). A digest of the protocol: as §2
The nature of experiment [13]: Quantitative High-Throughput drug screen in 47 multiple myeloma cell lines against the NCATS MIPE library collection: Karpas417_ECACC cell viability assay (AID 1918961). The following applies: Karpas417 myeloma viability, CellTiter-Glo ATP luminescence, 48 h; viability (% of DMSO): at 45.8 µM (top of the series). A digest of the protocol: as §4
(Cellular ATP, detected with luciferase, serves as a proxy for viable cell number.)

Experiment [14] in a line: Quantitative High-Throughput drug screen in 47 multiple myeloma cell lines against the NCATS MIPE library collection: JIM1_ECACC cell viability assay (AID 1918964; note: potency is the fitted concentration of half-maximal effect). The method, boiled down:
as §2

Experiment [15] can be described thus: Quantitative High-Throughput drug screen in 47 multiple myeloma cell lines against the NCATS MIPE library collection: H1112_PLB cell viability assay (AID 1918967; note: nearly all actives have a fitted effect of over 30% in size; note: potency is the fitted concentration of half-maximal effect). The method, boiled down:
as §2

A short description of experiment [16]: Quantitative High-Throughput drug screen in 47 multiple myeloma cell lines against the NCATS MIPE library collection: KMS27_JCRB cell viability assay (AID 1918970). Note: nearly all actives have a fitted effect of over 30% in size. Note: potency is the fitted concentration of half-maximal effect. The note with it: KMS27 myeloma cells, CellTiter-Glo ATP viability, 48 h; viability (% of DMSO): at 45.8 µM (top of the series). The method, boiled down: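 Viability inhibition screen, 48 h compound exposure, luminescent ATP read-out.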

A short description of experiment [17]: Quantitative High-Throughput drug screen in 47 multiple myeloma cell lines against the NCATS MIPE library collection: KHM11_PLB cell viability assay (AID 1918962). Note: nearly all actives have a fitted effect of over 35% in size. Note: potency is the fitted concentration of half-maximal effect. The method, boiled down: as §1
Experiment [18] can be described thus: Quantitative High-Throughput drug screen in 47 multiple myeloma cell lines against the NCATS MIPE library collection: JJN3_DSMZ cell viability assay (AID 1918966; note: nearly all actives have a fitted effect of over 50% in size; note: potency is the fitted concentration of half-maximal effect). The method, boiled down:
as §2

Inconclusive results are not listed. Active and inactive are the calls of the source. Calls come from the whole dose curve; as a rule, active = well fitted curve in the direction sought with a large enough effect; inconclusive = small, poorly fitted or top-dose-only effect, or another doubt; inactive = no such curve, though single readings can be large; an effect the other way counts as inactive or inconclusive.

For the compound `COc1ccnc(CS(=O)c2nc3ccc(OC(F)F)cc3[nH]2)c1OC` (stereo unspecified), the Potency entry in experiment [1], in experiment [2], in [3], in experiment [4], in experiment [6] and in experiment [7] was “inactive” throughout. For the same compound, the Potency entry in [8] is “inactive”. For the same compound, the Potency in experiment [5] was 29.6 µM (active).

As for `CC(O)=C(C#N)C(=O)Nc1ccc(C(F)(F)F)cc1`, the Potency in [1] was 16.6 µM (active); in experiment [9], 18.7 µM (active); in experiment [3], 6.62 µM (active); in [10], 26.4 µM (active); in experiment [11] it was 26.4 µM (active); in experiment [8], 14.8 µM (active). Also, the Potency result in experiment [5] and in experiment [6] was “inactive” each time.

As to `CCC=CC[C@H]1C(=O)CC[C@@H]1CC(=O)OC`, the Potency entry in [1], in experiment [2], in [3], in experiment [4], in experiment [12] and in experiment [5] was “inactive” each time. Also, the Potency entry in experiment [6], in experiment [13], in experiment [7], in experiment [14], in experiment [10] and in [15] was “inactive” each time. In addition, the Potency entry in [11] and in [16] was “inactive” throughout. The Potency in experiment [8] is 2.35 µM (active).

Turning to `COC1CCC(C(=O)c2ccc3nc4c(cc3c2)CCCO4)CC1` (stereo unspecified), the Potency in [1] was 26.4 µM (active); in experiment [9], 16.6 µM (active); in experiment [4], 23.5 µM (active); in [5], 16.6 µM (active); in experiment [17] it was 9.35 µM (active); in [7], 14.8 µM (active). Also, the Potency in experiment [10] was 13.2 µM (active); in experiment [18] it was 20.9 µM (active); in experiment [11], 18.7 µM (active); in experiment [16], 18.7 µM (active); in experiment [8], 20.9 µM (active).

On to `CO[C@H]1O[C@@H]2O[C@@]3(C)CC[C@@H]4[C@@H](C)CC[C@@H]([C@H]1C)[C@@]24OO3`, for which the Potency entry in experiment [1] was “inactive”. Also, the Potency in experiment [2] was 1.48 µM (active); in [3], 1.87 µM (active); in [4], 16.6 µM (active); in experiment [6], 1.32 µM (active); in experiment [10], 0.469 µM (active); in experiment [18], 5.9 µM (active). Moreover, the values for the Potency in experiment [11] and in experiment [8] were 1.18 µM (active) and 3.32 µM (active), respectively.

Regarding `O=C(O)c1nc(=O)[nH]c(=O)[nH]1`, the Potency entry in experiment [1], in experiment [2], in experiment [3], in experiment [4], in [12] and in experiment [5] was “inactive” in each case. The Potency entry in experiment [17], in [10], in experiment [15] and in [11] was “inactive” throughout.

For the compound `O=C(O)C1=CO[C@@H](O[C@@H]2O[C@H](CO)[C@H](O)[C@H](O)[C@H]2O)[C@@H]2C(CO)=CC[C@H]12`, the Potency result in [1], in experiment [3], in [4], in [13], in experiment [15] and in [11] was “inactive” each time. In addition, in experiment [16], the Potency entry is “inactive”. For the same compound, in experiment [2], the Potency is 5.9 µM (active).

Consider `C=C1c2cccc(O)c2C(O)=C2C(=O)[C@@]3(O)C(O)=C(C(N)=O)C(=O)[C@@H](N(C)C)[C@@H]3[C@@H](O)[C@H]12`, for which the Potency in experiment [1] was 16.6 µM (active); in experiment [2], 9.35 µM (active); in [4], 23.5 µM (active); in [7], 16.6 µM (active); in experiment [10], 13.2 µM (active); in [15], 11.8 µM (active). The Potency in [11] was 14.8 µM (active). In addition, the Potency result in [3], in experiment [5], in [6] and in experiment [17] was “inactive” in each case.

Regarding `O=C(Nc1ccccc1)Nc1ccc(-c2ccc(C(=O)[C@H]3CCC[C@H]3C(=O)O)cc2)cc1`, the Potency entry in experiment [1], in experiment [9], in experiment [4], in [17], in [7] and in [10] was “inactive” each time. Moreover, the Potency in experiment [5] is 13.2 µM (active); in experiment [6] it was 7.43 µM (active); in experiment [18], 3.72 µM (active); in [16] it was 0.372 µM (active).

Consider `CO[C@H]1/C=C\O[C@@]2(C)Oc3c(C)c(O)c4c(O)c(c(C=NN5CCN(C6CCCC6)CC5)c(O)c4c3C2=O)NC(=O)C(C)=CC=C[C@H](C)[C@H](O)[C@@H](C)[C@@H](O)[C@@H](C)[C@H](OC(C)=O)[C@H]1C`, for which the Potency in experiment [1] is 0.372 µM (active); in experiment [2] it was 0.833 µM (active); in experiment [4], 10.5 µM (active); in [12] it was 1.05 µM (active); in experiment [5] it was 0.264 µM (active); in experiment [17], 0.118 µM (active). For the same compound, the Potency in experiment [18] is 6.62 µM (active); in experiment [15] it was 1.18 µM (active); in experiment [11], 0.0235 µM (active); in experiment [8], 6.62 µM (active).

In the case of `Cc1ccc(S(=O)(=O)Nc2nc3ccccc3nc2Nc2ccc3nsnc3c2)cc1`, the Potency in experiment [1] is 6.45 µM (active); in experiment [9], 0.575 µM (active); in experiment [4] it was 7.24 µM (active); in [12], 0.724 µM (active); in experiment [6], 0.911 µM (active); in experiment [17], 0.575 µM (active). Besides, the Potency in experiment [7] was 1.82 µM (active); in [14], 0.182 µM (active); in experiment [10], 1.29 µM (active); in experiment [18] it was 1.44 µM (active); in [11], 0.645 µM (active); in experiment [16], 0.162 µM (active). Further, the Potency in [8] was 11.5 µM (active).

With `C[C@]12CCC3=C4CCC(=O)C=C4CC[C@@H]3[C@H]1CC[C@@]2(O)CC#N`, the Potency entry in experiment [1], in [9], in [4], in [17] and in [16] was “inactive” in each case.

Consider `N#Cc1c(N(CC(=O)O)CC(=O)O)sc(C(=O)O)c1CC(=O)O`, for which the Potency result in [1], in experiment [2], in [13] and in experiment [17] was “inactive” throughout. Moreover, the Potency in experiment [3] is 8.33 µM (active); in experiment [14] it was 5.9 µM (active); in experiment [10] it was 14.8 µM (active); in experiment [11] it was 18.7 µM (active).

Regarding `O=C(NCCCCN1CCOCC1)c1cc2ccccc2o1`, the Potency result in experiment [1], in experiment [2], in experiment [4], in experiment [12], in experiment [5] and in experiment [6] was “inactive” in each case. The Potency result in [17], in experiment [7] and in [18] was “inactive” each time. In [13], the viability (% of DMSO) was 159% (active). In experiment [8], the Potency is 0.0743 µM (active).

For `CNC(=O)c1cc(COc2nnc(Nc3ccc(Cl)cc3)c3ccoc23)ccn1`, the Potency is 26.4 µM (active) in experiment [1]; 5.26 µM (active) in experiment [3]; 9.35 µM (active) in [6]; 13.2 µM (active) in [10]; 29.6 µM (active) in experiment [18]; 26.4 µM (active) in experiment [8]. Besides, the Potency result in experiment [9], in [7], in experiment [14], in experiment [15] and in [11] was “inactive” in each case.

As to `O=C(Nc1cccc(Cl)c1)Nc1ncc(CCNc2ncnc3ccsc23)s1`, the Potency in experiment [1] was 6.62 µM (active); in experiment [9], 7.43 µM (active); in experiment [3], 1.05 µM (active); in experiment [12] it was 4.69 µM (active); in experiment [5], 3.32 µM (active); in [6], 5.9 µM (active). The Potency in [17] is 4.18 µM (active); in experiment [7], 13.2 µM (active); in experiment [10] it was 7.43 µM (active); in experiment [18], 5.26 µM (active); in [15] it was 0.0833 µM (active); in experiment [11], 18.7 µM (active). The Potency in experiment [8] is 6.62 µM (active).

The record behind these values is PubChem BioAssay (NCATS).
